Pf growth 96h: P. falciparum growth inhibition at 96 hour, primary screen for plastid delayed-death inhibitors; AID 504834; 6.9% of 320,000 active; P. falciparum luciferase reporter growth, 96 h; Potency, µM (top dose mostly 28.7 µM), for inactives: at the top dose activity change, negative = inhibition, most hits filed as inhibitors; also: % is scaled to controls: 0 for no effect and ±100 for the full control effect
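Compounds incubated with erythrocytes infected by luciferase-expressing P. falciparum (2% hematocrit, 0.05% parasitemia final) for 96 hours, 37 C in 5% CO2. Growth inhibition scored as decreased luciferase luminescence.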
Sm TGR block: S. mansoni TGR enzyme inhibition. Q962Y6. purified TGR, DTNB reduction, TNB absorbance 405 nm. Potency, µM (doses to about 114 µM), for the others: top-dose activity change, negative = inhibition, actives largely listed as inhibitors. 3% of 360,000 active. AID 485364; also: % is scaled to controls: 0 for no effect and ±100 for the full control effect; nearly all actives have a fitted effect of over 60% in size
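TGR 20 nM + NADPH 100 uM (dispensed conc.), cpd preinc 15 min RT; start with NADPH (500 uM addition) then DTNB (15 mM addition). Kinetic TNB absorbance, 405 nm filter. Four-parameter Hill fit across titration.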
NS1 function inh: influenza NS1 inhibition | Potency, µM (highest dose often 46.1 µM), without a hit: at the highest dose activity, positive = more growth | 0.4% of 270,000 active | AID 2326; calls by dose curve; also: actives are rising curves; nearly all actives have a fitted effect of over 50% in size
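Recovery from NS1-induced slow growth read by OD600 in budding yeast switched to galactose assay medium (pH 6.0, -URA) at 1:100 dilution. Compound 23 nl per well; the matching strain lacking NS1 serves as control.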
AMA1-RON2 inh: AMA1-RON2 (P. falciparum) interaction inhibition | AlphaScreen AMA1-biotinylated RON2 peptide binding | Potency, µM (top dose mostly 58.2 µM), without a hit: at the highest dose activity change, negative = inhibition, hits mostly inhibitors | 0.2% of 360,000 active | AID 720542;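 also: 0% = vehicle wells and -100% = peptide control; nearly all actives have a fitted effect of over 45% in size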
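AMA1 (3D7) with his tag at 25 nM final met compounds first, then biotinylated RON2 peptide at 25 nM; detection used donor plus acceptor beads, 10 µg/mL apiece, read by AlphaScreen after 30 min at room temperature.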
Pf growth 48h: P. falciparum growth inhibition at 48 hours (one generation). P. falciparum luciferase growth in erythrocytes, 48 h. Potency, µM (highest dose often 28.7 µM), for the others: top-dose activity change, negative = inhibition, most hits filed as inhibitors. 5.9% of 310,000 active; also: % is scaled to controls: 0 for no effect and ±100 for the full control effect
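Firefly luciferase activity from engineered P. falciparum reports growth; inhibitors lower the luminescent signal. Cultures contained 2% hematocrit erythrocytes at 0.1% final parasitemia.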
Starred values were filed as active, the others as inactive; i = inactive; ? = inconclusive; · = no result shown; [ ] = another dose, or the depositor's remark. In the library only some 11% were active in any assay of this set; here they are far more common. Unless noted, calls follow the shape of the dose curve; as a rule, active = well fitted curve in the direction sought with a large enough effect; inconclusive = small, poorly fitted or top-dose-only effect, or another doubt; inactive = no such curve, though single readings can be large; an effect the other way counts as inactive or inconclusive. Potency is read from the fitted curve at half-maximal effect.

SMILES	Pf growth 96h	Sm TGR block	NS1 function inh	AMA1-RON2 inh	Pf growth 48h
O=[N+]([O-])c1cc(S(=O)(=O)NC2=NCCCCC2)ccc1NCC1CCCCC1	?	7.4%	·	-25.0%	-18.4%
Cc1ccc2c(C(=O)CN3CCCCC3)c(C)[nH]c2c1	-10.6%	20µM*	6.7%	-4.3%	-7.6%
COc1ccc(CNC(=O)c2ccc(S(=O)(=O)N3CC(C)CC(C)C3)cc2)cc1OC (stereo unspecified)	·	·	·	12.4%[11.6 µM]	·
Cc1cc(C(=O)OCC(=O)N2CC(C)OC(C)C2)c2ccccc2n1 (stereo unspecified)	24.3%	1.1%	·	-0.5%	4.5%
O=C(NCCc1ccc(Cl)cc1Cl)c1cncc(Br)c1	1.0%	-6.0%	-12.4%	-4.9%	1.0%
Cc1c(C(=O)NC2CCC(C)CC2)oc2ccccc12 (stereo unspecified)	111.8%	?	-6.1%	-6.0%	97.0%
CCOC(=O)C1CCCCN1Cc1cccc(Oc2ccccc2)c1 (stereo unspecified)	?	6.2%	-31.7%	19.6%	?
COc1ccc(-n2nc(C(=O)NCC(=O)N3CCCC(C)C3)c3ccccc3c2=O)cc1Cl (stereo unspecified)	24.2%	-12.8%	22.8%	-1.3%	?
CCCCS(=O)(=O)N1C2=NC(C(=O)OC)=C(C(=O)OC)[C@@H]3N(C)c4ccc(OC)cc4[C@]23C[C@H]1C(=O)OC	?	3.9%	-11.3%	?	10.4µM*
CCOc1cc(/C=N/NC(=O)c2cc(C)n(-c3ccc(F)cc3)c2C)ccc1O	-27.0%	56.2µM*	6.9%	48.4%	0.0%
O=c1c2c3c(sc2n(CCN2CCCCC2)c(=O)n1Cc1ccco1)CCCCC3	2.62µM*	6.8%	4.2%	-2.7%	·
O=C(NC(=S)Nc1cccc2ncccc12)c1ccccc1	?	8.91µM*	·	22.7%	i
CCN(CC)S(=O)(=O)c1ccc(N2CCc3cc(OC)c(OC)cc3C2)nc1	?	4.5%	4.0%	-2.7%	?
Fc1ccccc1N1CCN(C(c2cccs2)c2nnnn2CCc2ccccc2)CC1 (stereo unspecified)	?	1.9%	0.6%	-12.0%	8.28µM*
O=c1oc2ccccc2c2c1C1O[C@](c3ccsc3)(Cc3c1ccc1ccccc31)O2	?	8.91µM*	11.8%	·	45.4%[5.75 µM]
CC(C)(C)c1cc(CN2CCC(O)CC2)cc(C(C)(C)C)c1O	·	7.94µM*	-2.3%	-6.1%	-5.6%
CC1CCCCC1NC(=O)COC(=O)/C=C/c1ccco1 (stereo unspecified)	22.4%	39.8µM*	·	-0.4%	18.7%
C[C@]12CC[C@@H]3c4ccc(O[C@@H]5O[C@H](C(=O)O)[C@@H](O)[C@H](O)[C@H]5O)cc4CC[C@H]3[C@@H]1C[C@@H](O)[C@@H]2O	-19.6%	39.8µM*	-5.1%	12.3%	9.1%
CN(C)CCN(C(=O)c1ccc2ccccc2c1)c1nc2cc3c(cc2s1)OCCO3	59.9%	-19.8%	-36.1%	-14.6%	37.1%
CS(=O)(=O)NCCSCc1ccco1	-18.4%	20µM*	8.3%	-4.1%	32.3%
Cc1ccc(OC(C)C(=O)NCC2(N3CCOCC3)CCCCC2)cc1C (stereo unspecified)	·	6.3%	·	·	·
COc1cccc(CNC(=O)CCCn2nc(C)c3c(C)n(-c4ccc(C)cc4)nc3c2=O)c1OC	?	2.6%	0.0%	11.5%	?
O=C(CSc1nc2c(c(=O)n1-c1ccc(Cl)cc1)SCC2)NCc1ccco1	?	?	-11.9%	-6.4%	?
CC(=O)Nc1cccc(C(=O)NCc2ccc3c(c2)CCN3C(=O)c2ccc(F)cc2)c1	·	4.4%	·	·	·
CCOC(=O)N1CCN(C(=O)CCCn2nc(C)c3sc4ccccc4c3c2=O)CC1	13.9%	10.5%	-63.2%	-1.3%	5.22µM*
SMILES	Pf growth 96h	Sm TGR block	NS1 function inh	AMA1-RON2 inh	Pf growth 48h
OC(CNCCc1ccccc1)COc1ccc(OCC(O)CNCCc2ccccc2)cc1 (stereo unspecified)	3.7µM*	3.2%	-3.6%	-20.8%	1.65µM*
Cc1cccc(C(=O)NN2S(=O)(=O)c3ccccc3S2(=O)=O)c1	-19.1%	-1.5%	·	4.9%	99.5%
CCCN(CC(=O)Nc1cccc(S(N)(=O)=O)c1)CC(=O)Nc1ccc(F)c(F)c1F	3.3%	-0.7%	12.2%	76.4%	-0.6%
Cc1ccccc1NC(=O)CSc1nnc(Cc2cccn2C)n1-c1ccc(F)cc1	10.7%	-34.2%	-12.0%	-2.7%	?
CNC(=O)c1oc(-c2ccc(Cl)cc2)nc1C	24.4%	·	-1.3%	-5.2%	39.5%
CCN(CC)CCOC(=O)c1ccc(N/C=C(/C#N)c2nc(-c3ccc(OC)c(OC)c3)cs2)cc1	?	-32.1%	-66.1%	28.2µM*	?
Cc1noc(C)c1CSCC(=O)OCc1nnc(-c2ccc([N+](=O)[O-])cc2)o1	·	·	·	22.7%	·
Cc1ccc(NC(=O)Cn2c(=O)c3cccn3c3ccccc32)c(C)c1	?	-1.5%	-1.7%	-10.3%	?
C[C@]12CCC3C(CCC4=C(Cl)C(=O)CC[C@@]43C)C1CCC2O (stereo partly specified)	10.7µM*	·	·	·	?
CC(C)(C)OC(=O)NCCCC[C@H](NC(=O)c1nc[nH]c1C(=O)NC(c1ccccc1)c1ccccc1)C(=O)OC(C)(C)C	2.08µM*	10.5%	?	147.9%	3.7µM*
ClCc1cc2ccccc2nc1Cl	7.1%	31.6µM*	4.2%	-1.1%	?
CC(=O)NC(Cc1ccc(N(CCCl)CCCl)cc1)C(=O)NC(CC(C)C)C(=O)O (stereo unspecified)	10.4µM*	28.2µM*	7.1%	-9.6%	14.3%
COc1ccc(C(CNC(=O)c2cc(S(=O)(=O)N3CCCC3)ccc2Cl)N2CCCC2)cc1 (stereo unspecified)	9.28µM*	-8.4%	·	-2.4%	?
CN(C)S(=O)(=O)c1ccc(N2CCCC2)c(C(=O)Nc2ccccc2Br)c1	14.7µM*	-11.0%	·	2.3%	13.1µM*
Cc1cc(-c2c(C)[nH]n(-c3ccccc3)c2=O)n[nH]1	?	·	-6.6%	9.7%	-17.1%
Nc1nonc1C(=O)NCCNCc1c(OCc2ccccc2F)ccc2ccccc12	·	0.5%	1.4%	-6.9%	4.65µM*
CCOC(=O)c1c(C)oc2c1c(CN1CCN(CCO)CC1)c(O)c1ccccc12	212.8%	0.282µM*	·	-29.6%	124.5%
COc1ccc(Nc2ncc3c(n2)CC(c2ccc(C)cc2)CC3=O)cc1 (stereo unspecified)	?	10.6%	3.5%	7.3%	?
CC1=C(C(=O)NC2CCCC(C)C2C)C2(CCCCC2)OC1=O (stereo unspecified)	24.4%	8.4%	23.1%	20.7%	?
COc1ccc(-c2nc(CS(=O)CC(=O)NC3CCCCC3C)c(C)o2)cc1 (stereo unspecified)	-12.0%	?	20.6%	-11.4%	-6.5%
CNC[C@H](Cc1ccccc1)NC[C@@H](Cc1cccc2ccccc12)NCCc1ccc(C)cc1	2.94µM*	-1.6%	3.2%	55.2%	2.62µM*
CCOC(=O)C(C)n1nc(C)c2sc3ccccc3c2c1=O (stereo unspecified)	20.1%	39.8µM*	-56.8%	7.0%	-33.7%
Cc1ccc(CN2CCN(C(=O)c3ccco3)CC2)cc1	?	0.1%	5.6%	-3.4%	?
CCOc1ccc(CNC(=O)CCS(=O)(=O)Cc2ccccc2C)cc1OC	9.28µM*	-3.9%	·	0.0%	?
CCOC(=O)c1c(-c2ccccc2)c[nH]c1C	·	·	·	-2.0%	·
